# ugtP null kill – compounds lethal to S. aureus RN4220 ugtP deletion mutant. OD600 growth, 16 h. growth inhibition, % (concentration not given with the values). 330,000 tested, 0.54% active. AID 1259309; in the data active means growth inhibition above about 68%;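 further: plate controls were untreated wells for no effect and antibiotic for full effect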
# SSB-PriA inh – blocks PriA binding to SSB C-terminal tail; inhibition, % at 33 µM; AlphaScreen SSBct-PriA binding, biotinylated peptide; 430,000 tested, 0.6% active; in the data active means inhibition mostly above about 37%, no sharp cut-off; inactive means mostly below about 20%;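 further: plate controls were negative control peptide for no effect and reference peptide for full effect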
# Mtb hypoxia rep – Mtb hypoxia fluorescent reporter inhibition; 300,000 tested, 0.1% active; M. tuberculosis hypoxia-regulated fluorescent reporter, fluorescence; fluorescence inhibition, % (concentration not given with the values); AID 1159583; in the data active means fluorescence inhibition mostly above about 23%, no sharp cut-off; inactive means mostly below about 17%
# Mtb bLac sens – beta-lactam sensitization of Mtb H37Rv | M. tuberculosis H37Rv growth with meropenem, percent inhibition | inhibition, % at 25 µM | 330,000 tested, 0.27% active; call rule not given here;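 further: growth measured after seven days incubation then overnight dye step; 0% = bacteria only wells and 100% = bacteria with antibiotic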
# RN4220 kill – S. aureus RN4220 growth inhibition; OD600, 16 h; inhibition, % (no concentration beside the values); 330,000 tested, 0.33% active; in the data active means inhibition above about 85%;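 further: plate controls were untreated cells for no effect and reference antibiotic for full effect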
# Starred values were filed as active, the others as inactive; ? = inconclusive; nt = no result shown; ! = repeats disagree. Rows were chosen to be rich in hits. Some 1% of all compounds tested hit in one or more screens of this group.
SMILES,ugtP null kill,SSB-PriA inh,Mtb hypoxia rep,Mtb bLac sens,RN4220 kill
Cc1cc(N2CCCC2)nc(CNC(=O)Nc2ccc(F)cc2F)n1,nt,-13,nt,nt,nt
COc1ccc(NC(=O)CSc2ccc(F)cc2)c([N+](=O)[O-])c1,nt,65*,nt,nt,nt
COc1ccc(Nc2ccccc2N)cc1,3,82*,nt,99,-9
Fc1ccc(C[n+]2csc3ccccc32)cc1,nt,2,nt,-5,nt
O=[N+]([O-])c1ccc(-c2nnc3n2CCCCC3)cc1,3,-2,-1,?,2
CCOc1ncccc1C(=O)Nc1ccc2c(c1)OCO2,nt,-8,nt,-1,nt
Cc1cc(C(=O)Nc2nnc(-c3ccco3)o2)no1,nt,-9,nt,nt,nt
COc1cccc(-c2nnc(NC(=O)c3ccc(Cl)s3)o2)c1,100*,-16,3,95,100*
O=C(NCc1ccc(F)cc1)c1ccc2nc[nH]c2c1,nt,11,nt,nt,nt
Cc1nnc(SCC2=C(C(=O)O)N3C(=O)C(NC(=O)c4cc(F)c(F)cc4Cl)C3SC2)s1 (stereo not given),100*,-10,11,6,100*
N#Cc1nc(-c2ccco2)oc1N1CCN(c2ccccc2)CC1,-11,38*,14,-9,-9
O=C(c1ccco1)N1CCc2ccc(NS(=O)(=O)CCOc3ccccc3)cc2C1,nt,10,nt,nt,nt
N=C(N)c1ccc(N=Nc2c(O)ccc3c2[nH]c2ccccc23)cc1,nt,82*,nt,nt,nt
CC[C@@H](C)[C@@H]1CN([C@@H](CN2CCC[C@H]2CN2C(N)=NC[C@H]2C(C)C)C(C)C)C(=N)N1CCCC1CCCC1,100*,-6,nt,96,94*
Cc1cc(C)n(/N=C/c2cc([N+](=O)[O-])ccc2O)c(=O)c1,nt,nt,nt,2,nt
COCC(C)NC(=O)C(=O)Nc1cc(Cl)ccc1C#N (stereo not given),nt,-3,nt,nt,nt
CC(C)CN(C(=O)c1ccco1)c1nc2ccccc2s1,4,-23,8,-3,3
CCCN1CCCc2cc(CCNS(=O)(=O)c3ccc(F)c(C)c3)ccc21,nt,59*,nt,nt,nt
CSCCC(NC(=O)c1ccccc1Br)C(=O)NNC(=O)c1ccncc1 (stereo not given),3,0,27*,73,-2
Cc1ccc(O)c(C(=O)c2cnc3c(c2)COc2ccc(C)cc2-3)c1,45,39*,nt,65,6
O=C(COc1ccc(Cl)cc1Cl)NCC1CCN(C(=O)Nc2ccc(F)cc2)CC1,nt,-8,nt,nt,nt
CSc1ccc(C(O)CNS(=O)(=O)C2CC2)cc1 (stereo not given),nt,-6,nt,nt,nt
O=C(NCc1ccc(F)cc1)NCC(O)(c1ccccc1)C1CC1 (stereo not given),nt,5,nt,nt,nt
Cc1cccc(N2CCN(C(=O)c3ccc(CS(=O)Cc4ccc(Cl)cc4)o3)CC2)c1C (stereo not given),69,14,11,7,-3
N#Cc1cccc(C(=O)NCCCCN2CCCC2)c1,nt,-6,nt,nt,nt
SMILES,ugtP null kill,SSB-PriA inh,Mtb hypoxia rep,Mtb bLac sens,RN4220 kill
CCCN1CCCc2cc(CCNS(=O)(=O)c3cc(C)c(C)cc3OC)ccc21,nt,60*,nt,nt,nt
CN(C)CCN(C(=O)c1ccc2ccccc2c1)c1nc2ccc(F)cc2s1,-5,44*!,13,4,3
COc1ccc(CNC(=O)N2CC(c3nc(-c4cnccn4)no3)C2)cc1OC,nt,-12,nt,nt,nt
O=C(CSc1nnc(-c2ccccn2)n1Cc1ccco1)c1ccc(-c2ccccc2)cc1,-17,49*,-14,-5,10
COc1ccc(C)cc1NC(=O)CSc1ccc(-c2ccccn2)nn1,-5,52*,0,100,-3
CSCC[C@](C)(O)CNC(=O)c1ccc(Br)o1,nt,-10,nt,nt,nt
CS(=O)(=O)c1ccccc1-c1nnc(NC(=O)c2nc3ccccc3s2)o1,nt,-18,nt,nt,nt
O=C1CC(C(F)(F)F)=NN1c1ccccc1,nt,35*,nt,nt,nt
C=CCn1c(O)c(C2=c3ccccc3=NC2=O)c2ccccc21,98*,-18,17,100,97*
O=Nc1c(-c2c(O)[nH]c3cc(Br)ccc23)[nH]c2ccccc12,100*,24,26,76,100*
Cc1nc(NC(=O)c2ccc(N3CCCCC3)nn2)sc1C(=O)N(C)C,nt,48*,nt,nt,nt
Cc1cc(C)c2nc(N(CCCN(C)C)C(=O)c3ccc(S(=O)(=O)N4CCCCCC4)cc3)sc2c1,-10,36*!,nt,81,0
O=C(COC(=O)c1ccc2c(c1)OCCO2)Nc1cccc(S(=O)(=O)N2CCOCC2)c1,14,-7,18,10,8
COc1ccc(NC(C)C(=O)NN=Cc2ccc([N+](=O)[O-])s2)cc1 (stereo not given),22,26,43*,nt,17
O=C(Nc1nnc(-c2ccccc2Cl)o1)c1ccc(S(=O)(=O)N2CCc3ccccc3C2)cc1,nt,-12,nt,nt,nt
CC1CCCN(S(=O)(=O)c2ccc(C(=O)Nc3nnc(Cc4cccs4)o3)cc2)C1 (stereo not given),nt,37*,nt,nt,nt
CCN1CCN(c2cc(N3CCc4ccccc4C3)c([N+](=O)[O-])cc2F)CC1,nt,83*,nt,nt,nt
O=[N+]([O-])c1ccc(Nc2ccccc2O)c2nonc12,47,41*,nt,95,38
O=c1c(SCc2cccc([N+](=O)[O-])c2)nccn1-c1ccc(F)cc1,nt,40*,nt,nt,nt
O=C(Nc1nnc(C2CCC2)s1)c1ccccn1,nt,102*,nt,nt,nt
O=S(=O)(c1cccc(F)c1)N1CCN(c2ncnc3scc(-c4ccc(F)cc4)c23)CC1,99*,-7,-4,-10,97*
C#CCOCCOCCOCCNc1nc(N2CCN(C(=O)CCCCCCCCCCNC(=O)[C@H]([C@@H](C)CC)n3cc(CCCCCN)nn3)CC2)nc(N2CCN(C(=O)CCCCCCCCCCNC(=O)[C@H]([C@@H](C)CC)n3cc(CCCCN=C(N)N)nn3)CC2)n1,nt,nt,nt,86,nt
Cc1ccc2nc(/C(C#N)=C\c3ccc([N+](=O)[O-])o3)[nH]c2c1,99*,-5,nt,100,99*
COc1ccc(N2CCN(Cc3cc(=O)c(OC/C=C/c4ccccc4)co3)CC2)cc1,nt,42,nt,nt,nt
CC(C)(C)c1ccc(NC(=O)c2ccc(Cl)cc2)c([N+](=O)[O-])c1,nt,63*,nt,nt,nt
O=C(CSc1ccncc1)N1CCSC(c2ccccc2)CC1 (stereo not given),nt,-2,nt,nt,nt
O=S(=O)(O)c1ccc(O)c2ncccc12,nt,99*,nt,nt,nt
Cc1ccc(CSC(Nc2ccc(F)cc2)=C(C#N)C#N)cc1,97*,-5,0,-3,97*

# High-throughput results deposited in PubChem BioAssay by several laboratories.
